Assay outcomes deposited in PubChem by National Center for Advancing Translational Sciences (NCATS).
LmPK inhibitor – inhibitors of Leishmania mexicana pyruvate kinase. Q27686. purified LmPK, Kinase-Glo ATP luminescence, 1 h. Potency, µM (top dose mostly 57.5 µM), for inactives: top-dose activity change, negative = inhibition, most hits filed as inhibitors. hit rate 0.37% among 290,000. AID 1721; note: potency is the fitted concentration of half-maximal effect; % is set by controls: 0 for no effect and ±100 for the full control effect
Target sequence (Q27686 whole entry, looked up): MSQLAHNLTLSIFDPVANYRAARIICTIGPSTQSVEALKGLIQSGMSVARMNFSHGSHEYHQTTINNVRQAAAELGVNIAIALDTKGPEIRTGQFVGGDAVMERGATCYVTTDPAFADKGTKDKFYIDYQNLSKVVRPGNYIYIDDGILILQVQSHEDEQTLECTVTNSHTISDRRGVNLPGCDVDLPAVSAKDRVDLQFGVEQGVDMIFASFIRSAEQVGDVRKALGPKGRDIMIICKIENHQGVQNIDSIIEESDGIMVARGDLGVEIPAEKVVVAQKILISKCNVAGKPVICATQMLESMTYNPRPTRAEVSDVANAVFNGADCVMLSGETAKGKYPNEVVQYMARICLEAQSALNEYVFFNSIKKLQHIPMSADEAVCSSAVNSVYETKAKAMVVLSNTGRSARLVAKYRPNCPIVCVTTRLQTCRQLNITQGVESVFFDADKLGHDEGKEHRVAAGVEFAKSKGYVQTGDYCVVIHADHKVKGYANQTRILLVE
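qHTS format; LmPK 0.1 nM; substrates PEP 0.5 mM and ADP 0.1 mM. One-hour room-temperature incubation, then coupled luciferase luminescence; 0.5 nM enzyme wells mark activation.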
Shiga toxin inh – Shiga toxin inhibition | inhibition, % at 38.7 µM | Vero cells, Shiga toxin protein synthesis inhibition reporter | AID 2315 | hit rate 9.2% among 290,000; in the data active = inhibition mostly above about 28%, no sharp cut-off; inactive = mostly below about 43%; note: 0% is about no effect
Sm TGR inh – inhibitors of Schistosoma mansoni thioredoxin glutathione reductase. Q962Y6. purified TGR, DTNB reduction, TNB absorbance 405 nm. Potency, µM (series often up to 114 µM), without a hit: top-dose activity change, negative = inhibition, most hits filed as inhibitors. hit rate 3% among 360,000. AID 485364; note: potency is the fitted concentration of half-maximal effect; % is set by controls: 0 for no effect and ±100 for the full control effect; nearly all actives have a fitted effect of over 60% in size
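Kinetic colorimetric format: TGR-catalysed, NADPH-driven DTNB reduction monitored via TNB absorbance. Enzyme dispensed at 20 nM; compound exposure 15 min at room temperature before reaction start.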
CHX counter – counter-screen hit for Shiga toxin inhibitors, cycloheximide. cell reporter, cycloheximide protein synthesis inhibition counterscreen. max response, %. hit rate 12% among 300,000; in the data active = max response mostly above about 13%, no sharp cut-off; inactive = mostly below about 14%; note: read at 38.3 µM for the half of the compounds with a filed dose; 0% is about no effect
FBPA Giardia inh – blocks Giardia fructose-bisphosphate aldolase activity. purified Giardia FBPA. hit rate 0.71% among 290,000. A8B2U2. Potency, µM (doses to about 59.6 µM), for inactives: at the top dose activity, negative = inhibition, usual class: inhibitors; note: potency is the fitted concentration of half-maximal effect; % is set by controls: 0 for no effect and ±100 for the full control effect; nearly all actives have a fitted effect of over 55% in size
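40 nM FBPA preincubated 10 min at RT with compound (up to 57.5 uM final), then substrate plus GAPDH/TPI/NAD/arsenate coupling and diaphorase/resazurin added. Fluorescence read after 20 min at RT, 525/598 nm.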
Tb PYK inh – inhibitors of Trypanosoma brucei pyruvate kinase. Q57TT1. TbPYK enzyme, Kinase-Glo Plus ATP luminescence, 45 min. Potency, µM (highest dose often 76.8 µM), for the others: at the top dose activity, negative = inhibition, most hits filed as inhibitors. hit rate 0.12% among 410,000; note: potency is the fitted concentration of half-maximal effect; % is set by controls: 0 for no effect and ±100 for the full control effect; nearly all actives have a fitted effect of over 50% in size
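ADP (130 uM final) triggers the TbPYK reaction after compound addition; incubation is 45 min at room temperature. Kinase-Glo Plus is then added and luminescence imaged. Normalized data are fitted to concentration-effect curves.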
An asterisk follows results filed as active; ? = inconclusive; · = no result shown; + = active, no number; ! = not active in a repeat; [ ] = remark or other dose. The sample as a whole holds a higher share of hits than the screen did. Unless noted, calls come from the whole dose curve; as a rule, active = well fitted curve in the direction sought with a large enough effect; inconclusive = small, poorly fitted or top-dose-only effect, or another doubt; inactive = no such curve, though single readings can be large; an effect the other way counts as inactive or inconclusive.

SMILES	LmPK inhibitor	Shiga toxin inh	Sm TGR inh	CHX counter	FBPA Giardia inh	Tb PYK inh
N[C@H](CCC(=O)NCC(=O)O)C(=O)O	·	-3.5	·	-5.3	-23.5%	·
Cc1ccc(NC(=O)c2ccc(CN3CCc4ccccc4C3)cc2)cc1	0.7%	16.5	7.8%	3.3	-17.7%	-2.9%
Cc1nc(N)sc1C(=O)N1N=N1	0.7%	-6.7	2.51µM*	-2.1	-25.7%	-1.9%
N/C(=N\OC(=O)Cc1ccccc1)c1ccccc1Cl	-1.8%	93.7*	0.1%	58.7*	6.0%	0.2%
Nc1ccc(Sc2ccc([N+](=O)[O-])cc2)cc1	0.8%	48.8	5.2%	-0.7	-9.0%	2.0%
Cc1nc(SCc2ccc(Cl)c(Cl)c2)n[nH]1	2.2%	43.6	-4.0%	15.6*	?	-1.2%
O=C(NCc1ccc(Cl)cc1)c1ccc2ccccc2n1	1.0%	62.7	12.7%	19.8*	-3.6%	2.6%
CC(=O)NC(NC(=S)Nc1ccc(N=Nc2ccccc2)cc1)C(Cl)(Cl)Cl (stereo not given)	3.2%	70.6*	8.8%	59.8*	-6.3%	-0.8%
O=C(NCc1ccco1)c1nc(-c2ccc(F)cc2)no1	2.7%	40.7*	4.3%	8.1	-0.3%	-16.6%
O=C(Nc1ccccc1C(=O)O)c1ccc(NC(=O)C2CCCCC2)cc1	-3.9%	-6.6	-29.1%	-3.1	-8.9%	-22.4%
Cc1ccc(C)c(NC(=O)CSc2ccc3nc(-c4ccccc4)cn3n2)c1	·	·	-9.8%	·	·	-14.0%
Cc1cccc(NC(=O)Cn2c(=O)n(Cc3ccc4c(c3)OCO4)c(=O)c3oc4ccccc4c32)c1C	·	·	5.2%	·	·	-1.0%
CCc1sc(NC(=O)CN2CCOCC2)nc1-c1ccccc1	-2.0%	-4.1	1.9%	-2.2	1.2%	-0.2%
COc1cnn(-c2ccc(Br)cc2)c(=O)c1SCc1ccccc1	-0.2%	129.5*	-2.3%	49.3*	-6.0%	-1.1%
Cc1cc(NS(=O)(=O)c2ccc(NC(=O)COc3c(C)ccc(C)c3C)cc2)nc(C)n1	·	·	0.0%	·	·	-26.6%
C/C=C/c1ccccc1OCc1ccc(C(=O)O)o1	-0.7%	-0.9	-0.4%	-1.2	?	-3.2%
O=C(COc1ccccc1Cl)Nc1ccc(Cl)cn1	-0.7%	63.0*	0.0%	39.1*	-2.4%	-0.8%
O=C(NCC1CC1)Nc1cccs1	0.6%	1.1	-9.4%	6.4	-5.3%	-2.1%
COc1cccc(C(NC(C)=O)c2nc(-c3ccoc3)cs2)c1 (stereo not given)	·	·	·	·	·	-2.0%
CCc1nnc(NC(=O)CSc2ccc(Cl)cc2)s1	-0.9%	2.5	-11.9%	-0.3	-21.0%	-0.2%
O=c1[nH]c(=S)n(-c2ccccc2F)c(O)c1C=NCc1ccco1	0.6%	-3.9	-20.6%	-2.6	3.2%	3.9%
Cc1ccccc1CNC(=O)C1CCCCN1S(=O)(=O)c1ccc(F)cc1 (stereo not given)	·	·	6.8%	·	·	9.0%
CCOc1ccc(NC(=O)Cc2ccc(-n3c(C)nc4cccnc43)cc2)cc1	·	·	3.2%	·	·	-4.7%[15.4 µM]
CCc1cccc(NC(=O)CCc2c(C)nn(-c3ccc(N4CCOCC4)nn3)c2C)c1	3.4%	26.8	-10.7%	26.0*	·	-9.0%
C/C(CC(=O)Nc1c(Cl)cccc1C(F)(F)F)=N\NC(=O)c1cnccn1	·	·	·	·	·	-0.4%
SMILES	LmPK inhibitor	Shiga toxin inh	Sm TGR inh	CHX counter	FBPA Giardia inh	Tb PYK inh
C/C(CC(=O)Nc1cccc(C(F)(F)F)c1)=N\NC(=O)c1cnccn1	-0.3%	53.2*	-27.4%	26.4*	-4.9%	0.7%
N#CCCn1c(=O)c(-c2cc(F)cc(F)c2)nc2cnc(N3CCOCC3)nc21	·	·	·	·	8.9%	·
CCCCN(C(C)=O)c1c(CC)nc2ccc(C(=O)NCCc3ccccn3)cn12	·	·	·	·	·	1.7%
CSCC[C@H](NC(=O)[C@H](CO)NC(=O)[C@H](Cc1ccc(O)cc1)NC(=O)[C@@H](N)CO)C(=O)N[C@@H](CCC(=O)O)C(=O)N[C@@H](Cc1cnc[nH]1)C(=O)N[C@@H](Cc1ccccc1)C(=O)N[C@@H](CCCNC(=N)N)C(=O)N[C@@H](Cc1c[nH]c2ccccc12)C(=O)NCC(=O)N[C@@H](CCCCN)C(=O)N1CCC[C@H]1C(=O)N[C@H](C(=O)NCC(=O)N[C@@H](CCCCN)C(=O)N[C@@H](CCCCN)C(=O)N[C@@H](CCCNC(=N)N)C(=O)N[C@@H](CCCNC(=N)N)C(=O)N1CCC[C@H]1C(=O)N[C@H](C(=O)N[C@@H](CCCCN)C(=O)N[C@H](C(=O)N[C@@H](Cc1ccc(O)cc1)C(=O)N1CCC[C@H]1C(=O)O)C(C)C)C(C)C)C(C)C	·	-6.0	·	-6.9	6.5%	·
CCOc1ccc(NC(=O)CN(c2ccc(CC)cc2)S(=O)(=O)c2c(C)noc2C)cc1	·	·	-1.3%	·	·	1.2%
O=C(COC(=O)Cc1ccccc1F)Nc1ccc2c(c1)OCCO2	3.7%	59.0*	-1.8%	33.3*	-3.0%	1.4%
OCCNCCCCOc1ccc(OCc2ccccc2)cc1	0.7%	85.8*	-8.6%	33.6*	0.6%	2.1%
O=C(COc1ccc2oc(-c3ccccc3)cc(=O)c2c1)NCc1ccco1	0.3%	58.4	-26.7%	24.6*	4.2%	-21.6%
COc1cc2oc(=O)cc(-c3ccc(-c4ccc(NC(C)=O)cc4)cc3)c2c(OC)c1OC	·	81.2*	·	53.2*	-8.3%	·
CCCC(=O)Nc1sc2c(c1C#N)CCCCC2	-1.6%	46.7*	-11.6%	37.4*	2.4%	8.7%
Cc1cc(C(=O)COc2cccnc2[N+](=O)[O-])c(C)n1Cc1cccs1	1.2%	146.5*	4.5%	43.4*	-20.2%	-13.4%
Cc1ccc2nc(-c3ccc(S(=O)(=O)N4CCCCC4)cc3)cn2c1	3.4%	66.2*	3.9%	25.0*	-4.0%	0.0%
COc1ccc2nc(NC(=O)CCNC(=O)c3ccccc3Cl)sc2c1	-1.6%	76.6*	0.3%	32.6*	0.7%	0.6%
c1ccc(CNc2ccnc(-c3cccnc3)n2)cc1	·	·	·	·	2.2%	·
c1cnc2c(c1)ccc1cccnc12	-7.9%	28.8	0.3%	+!	19.9µM*	-5.5%
COc1ccc(-c2ccc(CNCc3ccccn3)o2)cc1Cl	3.9%	9.2	-34.7%	13.4*	?	·
COc1ccccc1CNC(=O)C(NS(=O)(=O)c1ccc2c(c1)CCN2C(C)=O)C(C)C (stereo not given)	·	·	-4.5%	·	·	0.0%
CC(=O)Nc1nc(-c2cccc3ccccc23)cs1	0.5%	15.1	-1.1%	15.3*	-1.4%	-30.0%
Cc1ccc2oc(=O)n(CCCOc3ccccc3C)c2c1	-0.6%	44.8*	20.0%	15.7*	-2.8%	5.3%
COc1cc(C(=O)Nc2cc(C)ccn2)cc(OC)c1OC	-4.4%	0.9	-16.1%	0.5	4.1%	-16.5%
O=C(Nc1c(C(=O)c2ccc(Cl)cc2)oc2ccccc12)c1cc(=O)c2ccccc2o1	·	·	7.6%	·	·	0.0%
COc1ccccc1N1CCN(C(=O)CCS(=O)(=O)c2cc(Br)cc3c2N(C(=O)C2CC2)CC3)CC1	·	·	-9.1%	·	·	0.4%
